# Results taken from PubChem BioAssay (NCI).
# Compounds without any hit were thinned out: in the full panel of roughly 79,000, 15% have a hit. A number with no mark means an inactive call. Active and inactive are the calls of the source. Rule as the data show it: active = growth inhibition above about 70%; inactive = the rest.
# Assay: NCI Yeast Anticancer Drug Screen. Data for the rad50EPP+ strain (AID 151);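 also: 0% = growth of vehicle-treated control cultures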
# Conditions: S. cerevisiae rad50 mutant strain, active compounds read high
# Procedure: Growth inhibition of yeast strains with defined genetic alterations is measured as a screen for potential anti-cancer activity. Selected strains with alterations in DNA damage repair or cell cycle control were exposed to compounds and growth inhibition was measured relative to vehicle treated controls. The strain used in this assay is rad50EPP+
SMILES,growth inhibition (at 1.2 µM) [%],growth inhibition (at 3.7 µM) [%],growth inhibition (at 11.0 µM),growth inhibition (at 33.0 µM),growth inhibition (at 100.0 µM)
CN(Cc1cnc2nc(N)nc(N)c2n1)c1ccc(C(=O)NC(CCC(=O)O)C(=O)O)c2ccccc12 (stereo not given),5,24,41%,57%,79% (active)
CC1C(C#N)(C#N)C(C#N)=C(N)C1(Cl)[N+](=O)[O-] (stereo not given),19,37,55%,78% (active),85% (active)
Cc1ccc(S(=O)(=O)N(C)c2ccc(Cl)cc2C2=NCCc3ccccc32)cc1,-8,-9,-14%,-9%,-8%
N#CC(=C1C=CC(=NO)C=C1)c1ccccc1,24,64,96% (active),99% (active),98% (active)
CN(CC(=O)O)c1ccc(/C=C/c2ccnc3ccccc23)cc1,-9,3,8%,35%,83% (active)
O=C(N/N=C\c1c(Cl)cccc1Cl)N/N=C/c1c(Cl)cccc1Cl,7,19,10%,2%,5%
Cn1ncc2cc3c(Nc4ccc(Cl)cc4)cccc3nc21,0,1,2%,7%,36%
Nc1cc(F)cc2c1-c1ccc(F)cc1C2,3,10,25%,90% (active),95% (active)
